# Screens: PubChem, several laboratories
# In the library only some 0.98% were active in any assay of this set; here they are far more common.
# Y pestis TopoI – blocks Yersinia pestis topoisomerase I activity. Y. pestis Topo-I cleavage product accumulation, plate reader. activity, % at 10 µM. 360,000 tested, 0.064% active. AID 504884; in the data active = activity above about 50%, passing the limit was not always enough; inconclusive = no clear call, values can overlap the other calls
# Mtb UGM inh – blocks M. tuberculosis UGM enzyme; purified UGM, fluorescence polarization probe displacement; inhibition, % at 10 µM; 320,000 tested, 0.06% active; P9WIQ1; in the data active = inhibition above about 10%, passing the limit was not always enough; inconclusive = no clear call, values can overlap the other calls
# Target sequence (P9WIQ1 whole entry, looked up): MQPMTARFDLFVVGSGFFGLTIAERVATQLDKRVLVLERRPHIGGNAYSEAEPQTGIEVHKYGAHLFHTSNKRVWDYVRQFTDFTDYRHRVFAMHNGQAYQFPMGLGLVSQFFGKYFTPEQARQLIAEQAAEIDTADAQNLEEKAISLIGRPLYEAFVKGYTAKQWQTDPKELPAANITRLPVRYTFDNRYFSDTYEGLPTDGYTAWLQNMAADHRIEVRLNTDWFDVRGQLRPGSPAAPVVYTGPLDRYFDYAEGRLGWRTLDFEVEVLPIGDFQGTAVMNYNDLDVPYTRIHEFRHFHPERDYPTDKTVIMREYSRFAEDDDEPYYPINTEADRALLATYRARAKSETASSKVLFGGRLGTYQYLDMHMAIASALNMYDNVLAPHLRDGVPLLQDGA
# Mtb betalactam – beta-lactam sensitization of Mtb H37Rv | M. tuberculosis H37Rv growth with meropenem, percent inhibition | inhibition, % at 25 µM | 330,000 tested, 0.27% active | AID 434955; call rule not given here;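 also: growth measured after seven days incubation then overnight dye step; 0% = bacteria only wells and 100% = bacteria with antibiotic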
# FadD28 binding – M. tuberculosis FadD28 bisubstrate binding inhibition; FadD28 bisubstrate probe binding, fluorescence polarization; inhibition, % at 12.5 µM; 360,000 tested, 0.22% active; in the data active = inhibition above about 8.5%, passing the limit was not always enough; inconclusive = no clear call, values can overlap the other calls
# Rv3671c inh – inhibits the M. tuberculosis serine protease Rv3671c; 320,000 tested, 0.048% active; inhibition, % at 5.96 µM; AID 2606; in the data active = inhibition above about 38%;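 also: extracellular domain of Rv3671c used as enzyme; 0% = enzyme with DMSO and 100% = no enzyme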
# PfHsp40 rescue – rescue of PfHsp40-mediated yeast toxicity | 340,000 tested, 0.68% active | S. cerevisiae expressing PfHsp40, growth rescue, ATP luminescence | growth rescue, % at 12.5 µM; in the data active = growth rescue above about 28%, passing the limit was not always enough; inconclusive = no clear call, values can overlap the other calls;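 also: yeast W303a lacking pdr1 and pdr3 grown in galactose medium; growth measured after three days at 30 °C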
# Numbers without * were called inactive; ? = inconclusive; nt = no result given.
SMILES,Y pestis TopoI,Mtb UGM inh,Mtb betalactam,FadD28 binding,Rv3671c inh,PfHsp40 rescue
NS(=O)(=O)c1ccc(NC(=O)c2cc(-c3cc(Cl)ccc3O)n[nH]2)cc1,-15.5,2.3,4.4,-16.6,nt,-0.3
Cc1nnc(Cc2ccco2)c2n[nH]c(C)c12,7.2,nt,nt,-0.5,nt,nt
Cc1cccc(C(O)c2ncc(-c3ccc4ccccc4c3)[nH]2)c1C (configuration not stated),-0.5,nt,nt,-0.4,nt,nt
CCOC(=O)/C(=C/c1ccc(OC(=O)c2ccccc2)cc1)C(C)=O,-1.0,0.4,-0.4,-0.1,4.9,311.8*
CCCS(=O)(=O)NC(=O)C1(C)CCN(C(=O)c2cc(C)oc2C)C1 (configuration not stated),0.7,nt,nt,-1.9,nt,nt
CC(C)(C)P(=O)(NCc1ccccc1)c1ccccc1 (configuration not stated),19.1,3.5,-1.7,-1.9,-6.6,53.1*
CC(O)c1nc2ccccc2n1C1CCCCC1 (configuration not stated),11.0,-1.5,6.9,1.8,1.4,74.2*
Fc1ccc(C2NCCc3[nH]cnc32)cc1 (configuration not stated),5.9,-1.0,2.0,-1.5,1.2,-1.1
Cn1c2ccccc2c2cc(C(=O)O)ccc21,11.2,2.4,0.2,0.5,-1.1,41.6*
CCOC(=O)N1CCN(S(=O)(=O)c2ccc(C(=O)NNc3nc4c(C)cccc4s3)cc2)CC1,-6.7,-0.8,5.8,17.1*,11.5,129.5*
CC(=O)Nc1ccc(CN(C)c2c(C)nc3ccc(C(=O)NC4CCN(Cc5ccccc5)CC4)cn23)cc1,7.6,nt,nt,-4.5,nt,nt
Cc1ccn2c(NC3CCCC3)c(-c3ccncc3)nc2c1,16.3,1.3,-8.2,-2.4,8.0,2.8
Cc1ccccc1NCC(=O)c1ccc(Br)cc1,176.3*,-0.7,-11.8,-2.7,1.0,-1.3
CC(=O)C1=C(c2cccc([N+](=O)[O-])c2)N(C(C)=O)n2c(C)nnc2S1,7.1,-0.3,4.9,-2.7,8.0,82.4*
COc1ccc(-n2c(-c3ccc(F)cc3)cnc2SCC(=O)NCc2ccco2)cc1,51.0*,3.9,1.8,-1.6,-1.7,5.5
Nc1ccc2nc(-c3ccccc3)c(-c3ccccc3)nc2c1,2.0,-1.5,5.1,1.4,3.2,-1.5
COc1ccc(S(=O)(=O)Nc2ccc3ccccc3c2)cc1C,-2.2,-0.2,-17.7,-6.1,-53.5,31.4*
CCc1ccc2c(c1)C(c1ccc([N+](=O)[O-])cc1)=NNC(c1ccc(Br)cc1)=N2,-2.4,51.7*,59.6,-3.0,-10.1,0.0
FC(F)(F)Sc1ccc(NC(=S)NCc2ccccc2)cc1,4.1,-0.5,3.2,1.1,-22.8,147.9*
CN(C)/C=C1/N=C(c2ccccc2)OC1=O,-4.9,1.1,0.3,-2.0,2.1,0.2
C=CCc1cc(C(=O)N2CCCCC2)ccc1O,4.4,1.3,3.3,-0.2,3.4,-1.1
Cc1cccc(C)c1NC(=O)COC(=O)c1c2c(nc3ccccc13)/C(=C\c1ccc3c(c1)OCO3)CCC2,-6.2,19.0*,-2.4,-3.3,3.0,0.5
O=C(NC(c1ccccc1)c1ccsc1)C1CCN(Cc2ccc(Oc3ccccc3)cc2)CC1 (configuration not stated),20.6,nt,nt,-4.8,nt,nt
COCCNC(=O)C1(C)CCCN(Cc2ccc(Cl)c(Cl)c2)C1 (configuration not stated),24.9,nt,nt,0.0,nt,nt
O=c1[nH]c(=S)c2[nH]c(=S)n(-c3ccccc3)c2[nH]1,-2.6,nt,nt,-1.5,nt,1.6
SMILES,Y pestis TopoI,Mtb UGM inh,Mtb betalactam,FadD28 binding,Rv3671c inh,PfHsp40 rescue
O=C(CCc1ccc(O)c(O)c1)N/N=C/c1ccc2c(c1)OCO2,0.2,4.8,5.7,nt,4.2,-0.8
CCOC(=O)c1ccc(NC(=O)CC2C(=O)OCCN2CC)cc1 (configuration not stated),-7.5,-0.2,37.8,0.3,-1.5,218.6*
N#Cc1nc(-c2ccc(Cl)cc2)oc1NCCc1ccccn1,0.3,1.4,-4.3,1.1,-8.5,67.5*
NC(=O)c1ccccc1NCC(=O)c1ccc(Cl)cc1,57.5*,-1.7,4.6,0.4,3.6,1.0
CCC(=O)Nc1cccc(-n2nnnc2SCC(=O)c2ccc(C)c(C)c2)c1,11.4,-1.4,10.0,10.6*,-34.5,2.4
Nc1ccc2nc(-c3cccc(-c4nc5ccc(N)cc5[nH]4)n3)[nH]c2c1,-41.4,-2.7,3.9,-2.3,1.3,-2.2
